Experiment [1] in a line: qHTS assay for environmental chemicals that activate the Aryl hydrocarbon Receptor (AhR) signaling pathway (AID 651777). For activation: % of control where 0% means no effect. Note: nearly all actives have a fitted effect of over 15% in size. Note: potency is the fitted concentration of half-maximal effect. As to conditions: 1A2-DRE human hepatoma cells, luciferase, 24 h; activation: active compounds read high. The essentials: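 Reporter gene assay: hepatoma cells with DRE/CYP1A2-luciferase, 24 hr compound incubation at 37 C, 5% CO2, luminescence after One-Glo (30 min, RT).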
A general note: In qHTS, concentration-response curves come from the screen itself.

In experiment [2] the target is Tumor necrosis factor (Homo sapiens) (UniProt P01375). Description: qHTS assay to identify small molecules that stimulate Tumor Necrosis Factor-alpha (TNF-alpha) secretion (AID 651757; active = well fitted curve in the direction sought with a large enough effect in the signal ratio; the % refers to the signal ratio; note: 0% is about no effect). An outline of the steps: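 Using 3000 THP-1 cells per well, compounds and controls were applied for 17 hrs at 37 C. Detection followed with two labeled anti-TNF-alpha antibodies (cryptate donor, XL665 acceptor) for 3 hr at room temperature, measured by TR-FRET.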

For experiment [3], the target named is Nuclear receptor ROR-gamma (Homo sapiens) (UniProt P51449). Description: qHTS assay for small molecule antagonists of the retinoid-related orphan receptor gamma (ROR-gamma) signaling pathway (AID 651802). Note: nearly all actives have a fitted effect of over 60% in size. Note: potency is the fitted concentration of half-maximal effect. An outline of the steps: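 Doxycycline-induced reporter activity in engineered CHO cells (TET-inducible ROR, RORE-LUC) was measured by luminescence after 16hr compound exposure at 37C.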

For experiment [4], the target named is Arylsulfatase A (Homo sapiens) (UniProt P15289). The experiment can be described thus: qHTS screen for enhancers of Arylsulfatase A (ASA1): LOPAC Validation Assay (AID 720538). As to conditions: outcome: dose series up to 57.5 µM. The essentials:
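SV40-transformed skin fibroblasts from an MLD patient (ASA-I179S) were treated with compounds for 48h at 37 degree C, then lysed with 0.5mM pNCS final substrate for 14h at room temperature; NaOH stop, fluorescence read (Ex=525 nm; Em=598 nm).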

Experiment [5] in a line: qHTS for Activators of Parkin Expression: LOPAC Validation Assay (NLuc Reporter) (AID 720572). An outline of the steps: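 Compound effects on Parkin promoter activity were measured as NanoLuc luminescence after 24 h at 37 C. The neuronal reporter line also carried FLuc, which was read first. LOPAC compounds were tested at 7 concentrations, with normalization to DMSO (0%) and positive control (100%).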

A short description of experiment [6]: qHTS for Activators of Parkin Expression: LOPAC Validation Assay (FLuc Reporter) (AID 720573). An outline of the steps: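 Neuronal cell line stably carrying FLuc/NLuc coincidence reporter under Parkin promoter; cells plated 24 h, then compounds added in 7-point dose response for 24 h at 37 C. FLuc luminescence read; normalized to DMSO and positive control (100%).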

Experiment [7] can be described thus: qHTS assay for small molecule antagonists of the retinoid-related orphan receptor gamma (ROR-gamma) signaling pathway - cell viability counter screen (AID 720652; active = well fitted curve in the direction sought with a large enough effect in the repeat runs; an effect the other way counts as inactive or inconclusive;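 note: compound exposure lasted 16 hr before ATP read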; note: potency is the fitted concentration of half-maximal effect). The essentials: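 ATP-based viability readout in the ROR-gamma reporter CHO cells after 16 hr compound exposure under doxycycline induction.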
The target of experiment [8] is Tyrosine-protein kinase Yes (Homo sapiens) (UniProt P07947). The experiment can be described thus: qHTS for small molecule inhibitors of Yes1 kinase: Primary Screen (AID 686947). Note: nearly all actives have a fitted effect of over 60% in size. Note: potency is the fitted concentration of half-maximal effect. An outline of the steps:
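In this qHTS format, inhibition is expressed relative to DMSO controls with enzyme (maximum) and without enzyme (minimum). The 60 min room-temperature reaction uses 0.1 mM ATP, with ADP detected by luminescence.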

A short description of experiment [9]: qHTS for small molecule inhibitors of Yes1 kinase: Counter Assay (AID 686950).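 Note: no kinase present so only ADP-Glo detection of a fixed ADP amount is tested; luminescence from ADP-Glo reporting ADP in a fixed ATP and ADP mixture; series mostly up to about 77 µM; 0% = DMSO wells with ATP plus ADP and -100% = ATP-only wells without ADP.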 An outline of the steps:
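ADP-Glo luminescence read after a 60 min room-temperature incubation of compound with an ATP/ADP mix (0.08 mM/0.02 mM) and no kinase, following a 20 min compound preincubation. Signal scaled between ATP+ADP (max) and 0.1 mM ATP-only (min) wells; Tris pH 7.5, Mg2+, DTT.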

Where “and” joins values, the source holds several entries; their conditions need not be identical. Identical values can stand only once. A number with no mark means an inactive call. Records with an inconclusive call do not appear. Calls of active or inactive are those of the source. Unless noted, calls come from the whole dose curve; as a rule, active = well fitted curve in the direction sought with a large enough effect; inconclusive = small, poorly fitted or top-dose-only effect, or another doubt; inactive = no such curve, though single readings can be large; an effect the other way counts as inactive or inconclusive.

Tumor necrosis factor (Homo sapiens), sequence (P01375 whole entry, looked up): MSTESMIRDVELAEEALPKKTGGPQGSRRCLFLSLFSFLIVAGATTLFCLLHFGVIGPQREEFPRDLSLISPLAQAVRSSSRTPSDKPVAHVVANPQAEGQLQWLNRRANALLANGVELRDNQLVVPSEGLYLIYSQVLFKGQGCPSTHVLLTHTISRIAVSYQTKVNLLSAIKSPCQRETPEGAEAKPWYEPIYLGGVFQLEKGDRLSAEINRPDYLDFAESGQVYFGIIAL
Nuclear receptor ROR-gamma (Homo sapiens), sequence (P51449 whole entry, looked up): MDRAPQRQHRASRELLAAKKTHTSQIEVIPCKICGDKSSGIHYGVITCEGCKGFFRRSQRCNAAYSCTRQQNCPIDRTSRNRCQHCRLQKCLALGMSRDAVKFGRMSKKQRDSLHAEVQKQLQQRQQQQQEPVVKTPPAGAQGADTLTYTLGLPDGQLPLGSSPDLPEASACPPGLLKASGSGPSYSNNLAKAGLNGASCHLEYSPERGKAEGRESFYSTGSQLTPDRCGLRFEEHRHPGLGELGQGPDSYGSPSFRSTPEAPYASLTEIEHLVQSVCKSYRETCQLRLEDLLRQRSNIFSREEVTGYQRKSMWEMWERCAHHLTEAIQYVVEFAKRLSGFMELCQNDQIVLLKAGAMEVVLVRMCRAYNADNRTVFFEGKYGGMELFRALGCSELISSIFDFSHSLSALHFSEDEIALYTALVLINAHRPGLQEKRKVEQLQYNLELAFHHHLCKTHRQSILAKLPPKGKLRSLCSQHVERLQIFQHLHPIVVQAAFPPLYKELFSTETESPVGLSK
Tyrosine-protein kinase Yes (Homo sapiens), sequence (P07947 whole entry, looked up): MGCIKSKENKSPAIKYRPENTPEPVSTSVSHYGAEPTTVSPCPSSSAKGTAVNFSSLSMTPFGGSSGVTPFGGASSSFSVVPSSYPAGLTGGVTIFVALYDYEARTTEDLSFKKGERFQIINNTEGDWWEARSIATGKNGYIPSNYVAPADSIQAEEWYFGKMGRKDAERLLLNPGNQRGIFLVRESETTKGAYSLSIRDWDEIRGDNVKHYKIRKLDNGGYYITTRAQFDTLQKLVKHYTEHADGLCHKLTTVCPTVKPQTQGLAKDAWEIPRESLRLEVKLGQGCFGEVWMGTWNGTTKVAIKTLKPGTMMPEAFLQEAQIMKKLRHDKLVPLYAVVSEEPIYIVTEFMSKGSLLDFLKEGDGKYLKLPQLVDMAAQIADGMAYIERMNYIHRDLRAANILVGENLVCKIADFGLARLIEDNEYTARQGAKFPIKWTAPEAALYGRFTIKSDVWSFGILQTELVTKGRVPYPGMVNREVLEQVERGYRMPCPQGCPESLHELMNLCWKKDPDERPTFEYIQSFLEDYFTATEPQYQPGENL
Arylsulfatase A (Homo sapiens), sequence (P15289 whole entry, looked up): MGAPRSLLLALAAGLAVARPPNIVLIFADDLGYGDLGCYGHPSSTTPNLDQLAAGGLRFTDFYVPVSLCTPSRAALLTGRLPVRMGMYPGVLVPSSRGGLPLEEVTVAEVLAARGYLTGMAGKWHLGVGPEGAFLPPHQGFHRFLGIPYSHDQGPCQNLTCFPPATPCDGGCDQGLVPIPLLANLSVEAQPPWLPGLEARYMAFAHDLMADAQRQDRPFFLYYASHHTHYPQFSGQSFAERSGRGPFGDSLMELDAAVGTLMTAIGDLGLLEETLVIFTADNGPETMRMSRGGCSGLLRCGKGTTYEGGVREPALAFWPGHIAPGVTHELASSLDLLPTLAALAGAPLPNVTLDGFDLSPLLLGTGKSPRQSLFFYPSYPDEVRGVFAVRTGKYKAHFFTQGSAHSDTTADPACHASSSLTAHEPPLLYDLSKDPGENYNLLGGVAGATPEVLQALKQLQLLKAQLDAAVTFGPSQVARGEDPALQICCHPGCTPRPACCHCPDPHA

On to `O=c1cc(-c2ccccc2)oc2cc(O)cc(O)c12`, for which, in experiment [1], the Potency is 39.8 µM (active).

Consider `CC(=O)c1ccc(S(=O)(=O)NC(=O)NC2CCCCC2)cc1`, for which the call in [2] and in experiment [4] was inactive. Further, in experiment [1], the activation is -0.49% and 0.0331%. The Potency entry in [3], in [5], in [6] and in [7] was “inactive” in each case.

Take `CC/C(=C(\c1ccccc1)c1ccc(OCCN(C)C)cc1)c1ccccc1`: the compound was classed as inactive in experiment [2] and in [9]. The activation in experiment [1] is -5.69% and -2.28%. For the same compound, the Potency in experiment [3] is 29.8 µM (active); in [7] it was 66.8 µM (active). Also, the Potency result in experiment [8], in experiment [5] and in [6] was “inactive” throughout. The outcome in [4] is “inactive; inhibitor; fitted 5.3582 uM”.

For the compound `O=C(O)c1cc(O)c2c(c1)C(=O)c1cccc(O)c1C2=O`, the activation in experiment [1] is 1.52%. Moreover, the Potency in experiment [3] is 37.6 µM (active). The Potency result in experiment [7] is “inactive”.

Regarding `CC(=O)N[C@@H](CS)C(=O)O`, the activation in [1] is -0.0175%. Besides, the outcome in experiment [4] was inactive. For the same compound, the Potency entry in experiment [5] and in [6] was “inactive” each time.

With `CCn1cc(C(=O)O)c(=O)c2ccc(C)nc21`, the Potency entry in experiment [3], in experiment [5], in experiment [6] and in [7] was “inactive” throughout. Moreover, in experiment [4], the outcome was inactive.

For the compound `O=C(CCCCCCC(=O)Nc1ccccc1)NO`, the Potency result in experiment [8] is “inactive”.

As for `O=C(O)Cc1cccc2ccccc12`, in experiment [2], the result was inactive. In addition, in experiment [1], the activation is 0.508% and -1.02%. Moreover, the Potency result in experiment [3] and in experiment [7] was “inactive” each time.

For `Clc1ccc(-c2nc3sccn3c2C=NOCc2ccc(Cl)c(Cl)c2)cc1`, in experiment [8], the Potency result was “inactive”. Moreover, in experiment [9], the result was inactive.

`CC(C)[C@H](CO)Nc1nc(Nc2ccc(C(=O)O)c(Cl)c2)c2ncn(C(C)C)c2n1`: the Potency in [8] was 0.0194 µM (active). In [9], the call was inactive.

Take `COc1ccc(C2CC(c3ccccc3)=NN2c2ccc(S(N)(=O)=O)cc2)cc1` (stereo not given): in experiment [8], the Potency entry was “inactive”. In addition, in [9], the outcome was inactive.
